Data: PubChem BioAssay AID720711 (National Center for Advancing Translational Sciences (NCATS), 2013)
About 290 (0.081%) of roughly 360,000 compounds were called active. Calls come from the whole dose curve; as a rule, active = well fitted activation curve with a large enough effect; inconclusive = small, poorly fitted or top-dose-only effect; inactive = no such curve, though single readings can be large or run the other way. The list comes from a sample in which actives are over-represented; it also holds similar structures and randomly drawn compounds. Entries that show only a call come without a potency.

Target: Rap guanine nucleotide exchange factor 4 (Homo sapiens) (UniProt Q8WZA2)
Sequence (Q8WZA2 whole entry, looked up): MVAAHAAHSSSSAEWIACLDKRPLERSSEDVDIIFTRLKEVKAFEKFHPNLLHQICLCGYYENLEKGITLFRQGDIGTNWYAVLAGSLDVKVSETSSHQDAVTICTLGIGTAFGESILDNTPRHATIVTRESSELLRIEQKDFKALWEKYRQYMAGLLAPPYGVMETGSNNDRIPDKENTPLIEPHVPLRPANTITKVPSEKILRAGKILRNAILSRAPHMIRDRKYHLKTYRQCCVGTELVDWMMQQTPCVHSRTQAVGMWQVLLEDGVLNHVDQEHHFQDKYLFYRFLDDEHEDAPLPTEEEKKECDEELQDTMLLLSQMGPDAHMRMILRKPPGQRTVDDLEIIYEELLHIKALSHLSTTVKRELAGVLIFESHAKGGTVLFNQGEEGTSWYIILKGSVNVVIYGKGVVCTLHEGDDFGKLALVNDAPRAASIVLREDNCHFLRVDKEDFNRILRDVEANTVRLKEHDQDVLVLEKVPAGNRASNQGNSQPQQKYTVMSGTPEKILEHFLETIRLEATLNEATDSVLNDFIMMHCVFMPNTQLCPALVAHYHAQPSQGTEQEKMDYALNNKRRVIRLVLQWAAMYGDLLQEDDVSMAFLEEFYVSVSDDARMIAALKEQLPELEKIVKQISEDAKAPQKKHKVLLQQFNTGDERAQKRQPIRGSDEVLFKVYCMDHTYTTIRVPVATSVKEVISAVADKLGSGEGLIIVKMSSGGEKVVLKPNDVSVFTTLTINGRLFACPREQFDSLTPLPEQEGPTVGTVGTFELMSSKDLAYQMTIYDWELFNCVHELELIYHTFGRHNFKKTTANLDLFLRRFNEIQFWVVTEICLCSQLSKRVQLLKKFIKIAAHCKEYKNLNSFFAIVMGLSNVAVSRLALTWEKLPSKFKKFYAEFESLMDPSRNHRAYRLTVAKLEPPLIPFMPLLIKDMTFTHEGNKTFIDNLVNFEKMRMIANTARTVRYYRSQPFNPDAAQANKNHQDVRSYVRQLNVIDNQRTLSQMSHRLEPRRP
Test: qHTS for Agonist of cAMP-regulated guanine nucleotide exchange factor 4 (EPAC2): primary screen; note: nearly all actives have a fitted effect of over 50% in size
Conditions: biochemical qHTS; Potency: EPAC2 activation; series mostly up to 154 µM
How it was run: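 EPAC2 (100 nM) mixed with Rap1B loaded with BODIPY-GDP (250 nM) plus 50 uM unlabeled GDP; compounds pinned in, 5 min RT, then read every 5 min for 30 min (ex 480, em 540 nm). Normalized to cAMP control.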
Potency is the fitted concentration of half-maximal effect.

| SMILES | Potency |
| --- | --- |
| CC(C)CNC(=O)/C=C/C(=O)O | inactive |
| CSc1nnnn1-c1c(C)cc(C)cc1C | inactive |
| CCn1nc(C)c(CNC(=O)C2CCC(=O)N(Cc3cccc(F)c3)C2)c1C (stereo unspecified) | inactive |
| Nc1ccc2nn(-c3ccc(Cl)cc3)nc2c1 | inactive |
| O=C1/C(=C/c2coc3ccc(O)cc3c2=O)SC(=S)N1c1ccccc1 | inactive |
| CC1=C(C(=O)N(C(C)C)C(C)C)CC(CC(=O)NCC2CCCCC2)C(=O)N1Cc1ccccc1 (stereo unspecified) | inactive |
| COc1ccccc1CNS(=O)(=O)c1cc2c3c(c1)CCC(=O)N3CCC2 | inactive |
| Cc1occc1-c1nnc(SCC(=O)NC2(C#N)CCCC2)n1C | inactive |
| CC1=C/C(=N\OS(=O)(=O)c2ccccc2)C=CC1=O | inactive |
| CCOC(=O)/C(C#N)=C/c1ccc(N2CCN(Cc3ccccc3)CC2)cc1 | 89.1 µM (active) |
| C=CCn1c(N)c(S(=O)(=O)c2cccs2)c2nc3ccccc3nc21 | 10 µM (active) |
| Nc1nnc(SCC(=O)OCc2ccc(Cl)c(Cl)c2)s1 | inactive |
| COc1ccc(-n2nc(C(=O)NCC(=O)N3CCC(C(N)=O)CC3)c3ccccc3c2=O)cc1OC | inactive |
| Cc1ccccc1C#CC1=CC(=O)CC(C)(C)C1 | inactive |
| COc1ccc(S(=O)(=O)N2CCCC(C(=O)Nc3ccc(NC(=O)c4ccccn4)cc3)C2)cc1 (stereo unspecified) | inactive |
| CC(Sc1ccccc1F)C(=O)Nc1cccc(S(=O)(=O)N2CCOCC2)c1 (stereo unspecified) | inactive |
| COc1cccc(C2CC(c3cccs3)=NN2C(=O)CSC2=NCCS2)c1OC (stereo unspecified) | inactive |
| Cc1ccc(N=Cc2c(O)n(-c3nccs3)c(=O)c3ccccc23)c(C)c1 | 70.8 µM (active) |
| CC(C)C[C@H]1CN=C(Nc2ccccc2)N1CC1CCCCC1 | inactive |
| NC(=O)C1CCN(C(=O)c2ccc3c(=O)n(Cc4cccc(Br)c4)c(=S)[nH]c3c2)CC1 | inactive |
| Cc1cc(-c2ccccc2)n2nc(C)c(-c3ccccc3)c2n1 | inactive |
| CCOC(=O)N1CCC(C(N)=O)CC1 | inactive |
| CCOC(=O)/C(C#N)=C/c1ccc(N2CCCCC2)cc1 | 79.4 µM (active) |
| O=C(CNC(c1ccccc1)c1ccccc1)Nc1ccc(F)cc1 | inactive |

| SMILES | Potency |
| --- | --- |
| CSCCC(NC(N)=O)C(=O)N(C)CC(=O)Nc1ccc(C)cc1 (stereo unspecified) | inactive |
| Cc1ccc(S(=O)(=O)N2CCC(C(=O)N[C@@H](C)C(=O)NCCc3ccccc3)CC2)cc1 | inactive |
| O=C(NC1(C(F)(F)F)N=C2SCCN2C1=O)c1ccco1 (stereo unspecified) | inactive |
| COc1ccc(-c2nnc(SCC(=O)Nc3cccnc3Cl)n2C)cc1 | inactive |
| CC1CCN(c2ccc3c(c2)S(=O)(=O)c2cc(C(=O)O)ccc2C3=O)CC1 | inactive |
| Cc1ccc(CNC(=O)c2ccc3c(c2)S(=O)(=O)c2ccccc2C3=O)cc1 | inactive |
| COCC1CCN(C(=O)CCc2nnc(C3(c4ccc(Cl)cc4)CCC3)o2)C1 (stereo unspecified) | inactive |
| COc1ccc(-c2onc3ccc(C(C)=O)cc23)cc1 | 50.1 µM (active) |
| O=C(COC(=O)C1CC2C=CC1C2)Nc1ccccc1 (stereo unspecified) | inactive |
| CCOC(=O)c1sc(NC(=O)C2CSC3(C)CCC(=O)N23)nc1C (stereo unspecified) | inactive |
| CCOc1ccccc1NC(=O)C1CCC(CNc2c(N3CCOCC3)c(=O)c2=O)CC1 (stereo unspecified) | inactive |
| Cc1ccc(CNC(=O)C2CCN(S(=O)(=O)c3ccc4nc5c(c(C(=O)O)c4c3)CC(C)CC5)CC2)cc1 (stereo unspecified) | inactive |
| N#CCCN1CCN(S(=O)(=O)c2ccc(S(=O)(=O)NC3CC3)cc2)CC1 | inactive |
| CCCNC(=S)NC1CC2CCCC(C1)N2CC(C)C (stereo unspecified) | inactive |
| COc1ccc(NC(=O)C(=O)NCC(c2ccco2)N2CCc3ccccc3C2)cc1 (stereo unspecified) | inactive |
| C=CCNC(=O)CCCC(=O)NCC=C | inactive |
| Oc1ccc2ccc3cccc[n+]3c2c1 | 100 µM (active) |
| O=C(Nc1ccc(Br)cn1)C1CCN(S(=O)(=O)c2cccs2)CC1 | inactive |
| COCCNC(=O)C1C(=O)Nc2ccccc2C(=O)N1c1ccc2c(c1)OCCO2 (stereo unspecified) | inactive |
| CCN(CC)c1ncnc2c1ncn2[C@H]1CN(Cc2cccs2)C[C@@H](CO)O1 | inactive |
| COc1ccccc1CNC(=O)CN1CCC(n2cnc3cc(F)ccc32)CC1 | inactive |
| Nc1ccccc1/C=N\N=C/c1ccccc1N | inactive |
| O=C(O)CCCCCCCCc1cn(CN2C(=O)c3ccccc3C2=O)nn1 | inactive |
| CCO[C@@H]1OC(C(=O)N2CCOCC2)=C[C@H](C)[C@H]1CCCO | inactive |

| SMILES | Potency |
| --- | --- |
| CCOc1cccc(C(=O)Nc2cnn(Cc3ccccc3)c2)c1 | inactive |
| O=C(O)CCCn1c(=O)c2cccn2c2ccc(F)cc21 | inactive |
| CN(Cc1nc2ccccc2c(=O)[nH]1)Cc1cc(=O)oc2ccc3ccccc3c12 | inactive |
| C[C@@H](C(=O)N1CCNCC1)n1cc(CCC(=O)O)nn1 | inactive |
| COc1cccc(N=c2oc3c(C)ncc(CO)c3cc2C(N)=O)c1 | inactive |
| NC1=NOC(=O)C1C1CCCCC1 (stereo unspecified) | inactive |
| Cc1ccc(NC(=S)N2CCCC(c3ccccc3)=N2)cc1 | inactive |
| CSc1cc(C)[nH]c(=O)n1 | inactive |
| Cn1c(=O)[nH]c(=O)c2c1[nH]c(=S)n2Cc1ccccc1 | inactive |
| COC(=O)[C@@]12C[C@@H](CC(=O)NCCCCc3ccccc3)C(=O)N(Cc3ccccc3)C1=CCC(C)(C)C2 | inactive |
| CCOC(=O)[C@]12CCCC=C1N(CCC1=CCCCC1)C(=O)[C@H](CC(=O)N1CCCCC1)C2 | inactive |
| COCCNc1nc2nonc2nc1N(C)Cc1ccc(C)cc1 | inactive |
| CN(C)C(=O)c1nc2ccc(Cl)cn2c1CNCc1cccc(OC(F)(F)F)c1 | inactive |
| CC(=O)c1nc(N2C(=O)C3CC=C(C)CC3C2=O)sc1C (stereo unspecified) | inactive |
| CCOC(=O)/C(C#N)=C\c1c(C)cc(C)c(COC(C)=O)c1C | inactive |
| NC(=O)COc1ccc(NC(=O)c2ccccc2-c2ccccc2)cc1 | inactive |
| Cc1cc(C)cc(N(CC(=O)NCC2CCCO2)S(=O)(=O)c2c(C)noc2C)c1 (stereo unspecified) | inactive |
| CCCn1c(C)cc(/C=C(\C#N)C(=O)OCC(=O)N(C)c2c(N)n(Cc3ccccc3)c(=O)[nH]c2=O)c1C | inactive |
| Cc1ccc(CSc2nsc(C)c2C#N)cc1 | inactive |
| Nc1nnc(SCCN2C(=O)c3ccccc3S2(=O)=O)s1 | inactive |
| CCCNC(=O)CCc1c(C)nc2c(c(C)nn2-c2ccccc2)c1C | inactive |
| NC(=O)COC(=O)c1sc2cc(F)ccc2c1Cl | inactive |
| CCc1nccn1CCC(=O)N1CCCC(N2CCN(c3ccccc3F)CC2)C1 (stereo unspecified) | inactive |
| O=C(CSc1ccc(-c2cccs2)nn1)Nc1ccccc1F | inactive |

| SMILES | Potency |
| --- | --- |
| Cn1ncc(N2CCN(S(=O)(=O)c3ccc(Br)cc3)CC2)c(Cl)c1=O | inactive |
| COc1cccc(NC(=O)CSc2nnc(Cc3ccc(OC)c(OC)c3)o2)c1 | inactive |
| CCCCN(C1CCS(=O)(=O)C1)S(=O)(=O)c1ccc(C(C)C)cc1 (stereo unspecified) | inactive |
| COCc1[nH][nH]c(=O)c1C=Nc1ccc(F)cc1F | inactive |
| Cc1cccc(C2c3[nH]c4ccccc4c3CCN2C(=O)c2cc(-c3cccn3C)n[nH]2)n1 (stereo unspecified) | inactive |
| O=C(CCCl)Nc1ccc(S(=O)(=O)NCc2ccco2)cc1 | inactive |
| C=CCN1CN(S(=O)(=O)c2ccc(OC)cc2)c2nc3ccccc3nc21 | inactive |
| Cc1cc(OCC(=O)N(C)c2c(N)n(Cc3ccccc3)c(=O)[nH]c2=O)c(C(C)C)cc1Cl | inactive |
| CCc1cc2c(=O)c(-c3ccon3)c(N)oc2cc1OC | inactive |
| CCOC(=O)c1c(NC(=S)Nc2ccccc2)sc2c1CCN(C)C2 | inactive |
| COCC(=O)N1CCc2ccc(NC(=O)c3ccccc3Cl)cc2C1 | inactive |
| CN(CC(=O)NCc1ccncc1)S(=O)(=O)c1ccc(Br)cc1 | inactive |
| COc1ccc2c(CC(=O)OCC(=O)NC(N)=O)coc2c1 | inactive |
| CCc1ccccc1N(CC(=O)NCC1CCCO1)C(=O)CCC(=O)Nc1nccs1 (stereo unspecified) | inactive |
| COCC1CCN(C(=O)C2CCC(=O)N(CC3CCCCC3)C2)CC1 (stereo unspecified) | inactive |
| COCc1cc(C)nc2sc(C(=O)NC3CCCCC3)c(N)c12 | inactive |
| Cc1cccc(-n2c(O)c(C=Nc3ccccc3N)c(=O)[nH]c2=O)c1 | inactive |
| CCCCn1c(N)c(N(CCC(C)C)C(=O)c2ccc(COc3ccccc3)o2)c(=O)[nH]c1=O | inactive |
| COC(=O)Cc1csc(/N=C/c2c(O)n(-c3cccc(C(F)(F)F)c3)c(=O)c3ccccc23)n1 | inactive |
| CCCN(CC(=O)Nc1ccc(OC)c(OC)c1)CC(=O)Nc1ccc(F)c(F)c1F | inactive |
| COC(=O)c1sc(N2CCN(Cc3ccccc3)CC2)nc1N | inactive |
| CCCCc1nc2cc(C(=O)N3CCCCC3CCO)ccc2o1 (stereo unspecified) | inactive |
| CCCC(=O)NC(=S)Nc1ccc(CN2CCOCC2)cc1 | inactive |
| Cc1ccc2c(=O)oc(N(C)C)nc2c1 | inactive |

| SMILES | Potency |
| --- | --- |
| COc1cc(C)c(Cl)cc1S(=O)(=O)n1ccnc1 | inactive |
| COc1ccc(-c2ocnc2C(=O)Nc2ccc3c(c2)CCC3)cc1 | inactive |
| COc1ccc(OCC(=O)OCC(=O)Nc2ccc(S(=O)(=O)N3CCCCC3)cc2)cc1 | inactive |
| COc1ccc(NC(=O)CCCOc2ccc(C(C)=O)cc2)cc1S(=O)(=O)N1CCCCC1 | inactive |
| CC(C)(C)OC(=O)NC(Cc1ccccc1)C(=O)NC(CSC1CCCCO1)C(=O)NN (stereo unspecified) | inactive |
| COc1ccc(/C=C(\C#N)C(=O)ONC2=NCCCCC2)cc1 | inactive |
| CCN(CC)C(=O)CSC(Nc1cccc(F)c1)=C(C#N)C#N | inactive |
| O=C(COc1ccc(S(=O)(=O)N2CCOCC2)cc1Cl)N1CCOCC1 | inactive |
| CCNC(=O)N1CCN(S(=O)(=O)c2ccc3c(c2)OCCCO3)CC1 | inactive |
| Cc1ccc(SCC(=O)c2cc(C)c(OC(=S)N(C)C)c(C)c2)cc1 | inactive |
| Cc1ccc(S(=O)(=O)N2[C@@H](Cc3ccccc3)CO[C@H]2CC(=O)OCc2ccccc2)cc1 | inactive |
| Cc1ccc(C2(C(F)(F)F)N=C3Sc4cc(C)cc(C)c4N3C(=O)N2)cc1 (stereo unspecified) | inactive |
| COc1ccccc1CCNC(=O)c1c(C)nn(CC(C)C)c1Cl | inactive |
| Cc1ccc(N=C2SCCCN2C(=O)c2cccc(N3C(=O)CCC3=O)c2)cc1Cl | inactive |
| Cc1ccc(-c2nn(-c3ccccc3)cc2/C=C2\SC(=S)N(CCCCCC(=O)O)C2=O)o1 | 126 µM (active) |
| COCc1cc(C(C)=O)ccc1OC | inactive |
| Cc1cc2nc3c(=O)n(Cc4ccccc4)c(=O)[nH]c3nc2cc1N | 112 µM (active) |
| CCCCCCc1cc2cc(-c3nnc(-c4ccccc4)o3)c(=O)oc2cc1O | 44.7 µM (active) |
| CCN(CC)CCn1c(N)c(S(=O)(=O)c2ccccc2)c2nc3ccccc3nc21 | inactive |
| O=C(Nc1ccccc1)Oc1cccc2cccnc12 | inactive |
